Reference: PubChem BioAssay (NCATS)
Results filed as inconclusive are left out. Active and inactive are the calls of the source. Calls come from the whole dose curve; as a rule, active = well fitted inhibition curve with a large enough effect; inconclusive = small, poorly fitted or top-dose-only effect; inactive = flat fitted curve, though single readings scatter.

Experiments:
Assay in all cases: qHTS profiling for inhibitors of Plasmodium falciparum proliferation (AID 504749); note: nearly all actives have a fitted effect of over 60% in size
Conditions in all cases: P. falciparum in erythrocytes, SYBR Green DNA, 72 h; series mostly up to 28.7 µM
C2A = test system: C2A
Summary of the method: (§1)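 Infected RBCs, 0.3% parasitemia/2.5% Hct final; cpd 72 h, 37 C, 5% CO2; lysis buffer with saponin/triton/SYBR Green I, o/n RT dark; FI 485/535; norm. to artemisinin (0.29 uM) and DMSO.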

CP185 = test system: CP185
Summary of the method: as §1

CP191 = test system: CP191
Summary of the method: as §1

CP192 = test system: CP192
Summary of the method: as §1

CP194 = test system: CP194
Summary of the method: as §1

CP201 = test system: CP201
Summary of the method: as §1

CP203 = test system: CP203
Summary of the method: as §1

CP211 = test system: CP211
Summary of the method: as §1

CP215 = test system: CP215
Summary of the method: as §1

CP217 = test system: CP217
Summary of the method: as §1

Measured: Potency

COc1cc(OC)cc(OC)c1
inactive: C2A | CP185 | CP191 | CP192 | CP194 | CP201 | CP203 | CP211 | CP215 | CP217

COc1ccc(C2C(=O)c3ccccc3C2=O)cc1
inactive: C2A | CP185 | CP191 | CP192 | CP194 | CP201 | CP203 | CP211 | CP215 | CP217

Oc1c(Cl)cc(Cl)cc1Sc1cc(Cl)cc(Cl)c1O
inactive: C2A | CP185 | CP191 | CP192 | CP194 | CP201 | CP203 | CP211 | CP215 | CP217

CN(C)/N=N/c1nc[nH]c1C(N)=O
inactive: C2A | CP185 | CP191 | CP192 | CP194 | CP201 | CP203 | CP211 | CP215 | CP217

OCc1ccccc1O
inactive: C2A | CP185 | CP191 | CP192 | CP194 | CP201 | CP203 | CP211 | CP215 | CP217

Cc1cc(O)c(C(C)C)cc1Cl
inactive: C2A | CP185 | CP191 | CP192 | CP194 | CP201 | CP203 | CP211 | CP215 | CP217

CC(=O)Oc1ccc(C(=C2CCCCC2)c2ccc(OC(C)=O)cc2)cc1
inactive: C2A | CP185 | CP191 | CP192 | CP194 | CP201 | CP203 | CP211 | CP215 | CP217

CC(=O)N(O)CCCCCNC(=O)CCC(=O)N(O)CCCCCNC(=O)CCC(=O)N(O)CCCCCN
inactive: C2A | CP185 | CP191 | CP192 | CP194 | CP201 | CP203 | CP211 | CP215 | CP217

O=C(O)CNC(=O)c1ccccc1
inactive: C2A | CP185 | CP191 | CP192 | CP194 | CP201 | CP203 | CP211 | CP215 | CP217

CCOC(=O)n1ccn(C)c1=S
inactive: C2A | CP185 | CP191 | CP192 | CP194 | CP201 | CP203 | CP211 | CP215 | CP217

Cc1c(N(C)CS(=O)(=O)O)c(=O)n(-c2ccccc2)n1C
inactive: C2A | CP185 | CP191 | CP192 | CP194 | CP201 | CP203 | CP211 | CP217

CN=C(NC#N)NCCSCc1csc(N=C(N)N)n1
inactive: C2A | CP185 | CP191 | CP192 | CP194 | CP201 | CP203 | CP211 | CP215 | CP217

O=c1ccc2ccccc2o1
inactive: C2A | CP185 | CP191 | CP192 | CP194 | CP201 | CP203 | CP211 | CP215 | CP217

O=C(COc1ccc(Cl)cc1)N1CCN(Cc2ccc3c(c2)OCO3)CC1
inactive: C2A | CP185 | CP191 | CP192 | CP194 | CP201 | CP203 | CP211 | CP215 | CP217

CCn1cc(C(=O)O)c(=O)c2cnc(N3CCCC3)nc21
inactive: C2A | CP185 | CP191 | CP192 | CP194 | CP201 | CP203 | CP211 | CP215 | CP217

CC(C)COC(=O)OCN1C(=O)CN(CCN2CC(=O)N(COC(=O)OCC(C)C)C(=O)C2)CC1=O
inactive: C2A | CP185 | CP191 | CP192 | CP194 | CP201 | CP203 | CP211 | CP215 | CP217

Cc1c(F)c(N2CCNC(C)C2)cc2c1c(=O)c(C(=O)O)cn2C1CC1 (stereo not drawn)
inactive: C2A | CP185 | CP191 | CP192 | CP194 | CP201 | CP203 | CP211 | CP215 | CP217

Cc1ccnc(NS(=O)(=O)c2ccc(N)cc2)n1
inactive: C2A | CP185 | CP191 | CP192 | CP194 | CP201 | CP203 | CP211 | CP217

O=C(O)CCCCC(=O)O
inactive: C2A | CP185 | CP191 | CP192 | CP194 | CP201 | CP203 | CP211 | CP215 | CP217

CCC(=O)c1c(O)cc(O)cc1O
inactive: C2A | CP185 | CP191 | CP192 | CP194 | CP201 | CP203 | CP211 | CP215 | CP217

N[C@H](Cc1c[nH]c2ccccc12)C(=O)O
inactive: C2A | CP185 | CP191 | CP192 | CP194 | CP201 | CP203 | CP211 | CP215 | CP217
